# Reference: PubChem BioAssay
# Activity calls are given as the source filed them.
# Assays:
# [1] = optical density shifts of acrAB sulA E. coli – strain DRC41, OD650, 48 h, E. coli filamentation inducer project, primary screen (AID 1152); conditions: higher = more signal, called active from +8 up or from −8 down;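 further: E. coli MC1000 strain DRC41 lacking acrAB efflux pump and sulA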
# [2] = probe aLefty1 binding on compound microarray – biochemical, small-molecule microarray, 635/667 nm fluorescence, primary screen (AID 1153); conditions: higher = more signal;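 further: score merges spot fluorescence with signal-to-noise ratio from the scanned slide images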
# [3] = plasmodial surface anion channel blockers, osmotic lysis – cell-based, P. falciparum Indochina, OD700, 1 h, primary screen (AID 1154); conditions: P. falciparum Indochina infected RBC osmotic lysis, higher = more signal, called active from +8 up or from −8 down
# [4] = plasmodial surface anion channel blockers, osmotic lysis – cell-based, P. falciparum Indochina, OD700, 2 h, primary screen (AID 1155);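 further: lysis reports solute entry through the parasite surface anion channel PSAC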; conditions: P. falciparum Indochina infected erythrocytes, higher = more signal, called active from +8 up or from −8 down
# [5] = changes in parasitized red cell lysis, either direction – P. falciparum Indochina, OD700, 3 h, PSAC antagonist project, primary screen (AID 1156); conditions: P. falciparum-infected erythrocytes, osmotic lysis, higher = more signal, called active from +8 up or from −8 down
# [6] = plasmodial surface anion channel blockers, osmotic lysis – cell-based, P. falciparum Indochina, OD700, 18 h, primary screen (AID 1157); conditions: P. falciparum Indochina infected erythrocytes, osmotic lysis OD700, 18 h; higher = more signal, called active from +8 up or from −8 down
# [7] = S6 kinase pathway phospho-S6 level changes – cell-based, A549, cytoblot, luminescence, serum-stimulated, primary screen (AID 1158); conditions: 5 h, higher = more signal;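 further: serum-stimulated A549 lung adenocarcinoma cells; signal is phosphorylated S6 detected by cytoblot immunostaining with HRP secondary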
# [8] = molecular target: NADPH oxidase 2 (Homo sapiens) (UniProt P04839); test: compounds shifting NOX2 Amplex Red fluorescence – cell-based, HEK293-NOX2, PMA-stimulated, NOX inhibitor project, primary screen (AID 1159); conditions: 45 min, higher = more signal, called active from +8 up or from −8 down; further: test concentration not given here
# Chain of NADPH oxidase 2 (Homo sapiens) (P04839 whole entry, looked up): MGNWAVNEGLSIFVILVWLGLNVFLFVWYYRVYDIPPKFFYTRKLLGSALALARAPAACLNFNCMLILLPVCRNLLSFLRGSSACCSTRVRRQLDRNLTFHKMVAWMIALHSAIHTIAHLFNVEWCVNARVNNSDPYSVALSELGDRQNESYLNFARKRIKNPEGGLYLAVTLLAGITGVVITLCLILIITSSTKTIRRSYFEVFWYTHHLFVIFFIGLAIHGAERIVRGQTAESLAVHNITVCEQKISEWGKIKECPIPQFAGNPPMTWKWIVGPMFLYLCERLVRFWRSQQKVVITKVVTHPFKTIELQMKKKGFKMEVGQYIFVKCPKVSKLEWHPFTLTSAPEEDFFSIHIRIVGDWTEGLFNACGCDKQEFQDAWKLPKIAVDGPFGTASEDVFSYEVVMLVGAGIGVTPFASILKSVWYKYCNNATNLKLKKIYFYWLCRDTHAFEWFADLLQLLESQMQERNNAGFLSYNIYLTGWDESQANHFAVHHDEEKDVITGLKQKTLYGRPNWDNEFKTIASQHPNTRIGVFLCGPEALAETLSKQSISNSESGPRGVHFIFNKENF
# [9] = molecular target: NADPH oxidase 4 (Homo sapiens) (UniProt Q9NPH5); test: compounds shifting NOX4 Amplex Red fluorescence – cell-based, HEK293-NOX4, tetracycline-induced, NOX inhibitor project, primary screen (AID 1160); conditions: HEK293-NOX4, Amplex Red H2O2 fluorescence, 45 min; higher = more signal, called active from +8 up or from −8 down
# Chain of NADPH oxidase 4 (Homo sapiens) (Q9NPH5 whole entry, looked up): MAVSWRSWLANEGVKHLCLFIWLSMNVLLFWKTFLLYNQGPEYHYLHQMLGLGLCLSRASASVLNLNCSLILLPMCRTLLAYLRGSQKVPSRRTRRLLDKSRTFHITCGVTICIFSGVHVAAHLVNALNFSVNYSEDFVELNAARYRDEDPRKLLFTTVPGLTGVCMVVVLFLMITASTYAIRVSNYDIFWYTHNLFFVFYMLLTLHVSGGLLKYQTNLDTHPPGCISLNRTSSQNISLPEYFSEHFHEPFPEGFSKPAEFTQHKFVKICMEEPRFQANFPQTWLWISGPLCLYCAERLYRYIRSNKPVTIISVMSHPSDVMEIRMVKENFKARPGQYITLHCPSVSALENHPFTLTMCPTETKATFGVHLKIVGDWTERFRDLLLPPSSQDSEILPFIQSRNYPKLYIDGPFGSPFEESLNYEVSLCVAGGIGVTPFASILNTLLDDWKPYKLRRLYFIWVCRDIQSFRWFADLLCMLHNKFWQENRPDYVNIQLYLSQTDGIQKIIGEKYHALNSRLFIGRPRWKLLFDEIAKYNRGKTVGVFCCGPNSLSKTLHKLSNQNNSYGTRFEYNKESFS
# [10] = molecular target: NADPH oxidase 5 (Homo sapiens) (UniProt Q96PH1); test: compounds shifting NOX5 Amplex Red fluorescence – cell-based, HEK293-NOX5, NOX inhibitor project, primary screen (AID 1161); conditions: HEK293-NOX5, ionomycin, 45 min, higher = more signal
# Chain of NADPH oxidase 5 (Homo sapiens) (Q96PH1 whole entry, looked up): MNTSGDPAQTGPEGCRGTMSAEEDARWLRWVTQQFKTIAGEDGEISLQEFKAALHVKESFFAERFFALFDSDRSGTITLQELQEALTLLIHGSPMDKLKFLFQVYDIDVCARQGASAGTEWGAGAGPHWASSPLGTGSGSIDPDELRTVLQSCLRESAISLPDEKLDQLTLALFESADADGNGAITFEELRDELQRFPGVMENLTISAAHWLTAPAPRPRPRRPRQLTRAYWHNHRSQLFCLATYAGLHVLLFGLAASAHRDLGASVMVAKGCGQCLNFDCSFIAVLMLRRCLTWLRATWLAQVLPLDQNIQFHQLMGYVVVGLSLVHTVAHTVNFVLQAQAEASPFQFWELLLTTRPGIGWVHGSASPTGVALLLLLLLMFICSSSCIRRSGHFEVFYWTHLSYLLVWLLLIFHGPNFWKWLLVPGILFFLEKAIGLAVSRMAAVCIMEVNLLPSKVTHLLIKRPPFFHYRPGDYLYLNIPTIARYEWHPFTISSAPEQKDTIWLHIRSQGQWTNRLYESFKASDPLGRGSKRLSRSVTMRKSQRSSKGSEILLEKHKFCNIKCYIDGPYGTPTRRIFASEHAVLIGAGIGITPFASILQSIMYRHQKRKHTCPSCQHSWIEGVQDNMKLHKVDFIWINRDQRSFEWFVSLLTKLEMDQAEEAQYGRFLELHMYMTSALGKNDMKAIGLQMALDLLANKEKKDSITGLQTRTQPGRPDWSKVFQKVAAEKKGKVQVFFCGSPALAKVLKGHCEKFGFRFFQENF
# [11] = compound effects on lung adenocarcinoma cell viability – A549, calcein-AM fluorescence, 48 h, basal, profiling panel (AID 1162); conditions: higher = more signal; further: test concentration not given here
# [12] = compound effects on differentiated 3T3-L1 adipocyte viability – cell-based, 3T3-L1 adipocytes, calcein-AM fluorescence, 48 h, basal, profiling panel (AID 1163); conditions: 3T3-L1 adipocytes viability, higher = more signal; further: test concentration not given here
# [13] = compound effects on hepatocellular carcinoma cell viability – HepG2, calcein-AM fluorescence, 48 h, basal, profiling panel (AID 1164); conditions: higher = more signal; further: test concentration not given here
# [14] = compound effects on multiple myeloma cell viability – MM1S, calcein-AM fluorescence, 48 h, basal, profiling panel (AID 1165); conditions: higher = more signal; further: test concentration not given here
# [15] = calcein-AM signal in unstimulated myeloma cells – cell-based, calcein-AM fluorescence, 48 h, PK04 Diversity Set, profiling panel (AID 1166); conditions: RPMI8226 myeloma viability, higher = more signal;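 further: cells grown under basal conditions without added stimulus; test concentration not given here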
# [16] = JC-1 mitochondrial signal, unstimulated HepG2 cells – cell-based, JC-1 fluorescence, 24 h, 100 nL compound, profiling panel (AID 1167); conditions: HepG2 mitochondrial potential, higher = more signal; further: test concentration not given here
# [17] = JC-1 mitochondrial signal, unstimulated adipocytes – cell-based, JC-1 fluorescence, 3T3-L1 adipocytes, 24 h, 100 nL compound, profiling panel (AID 1168); conditions: JC-1 mitochondrial fluorescence, higher = more signal, called active from +8 up or from −8 down; further: test concentration not given here
# [18] = JC-1 mitochondrial signal, unstimulated myeloma cells – cell-based, JC-1 fluorescence, RPMI8226, 24 h, 100 nL compound, profiling panel (AID 1169); conditions: JC-1 mitochondrial potential fluorescence, higher = more signal; further: test concentration not given here
# [19] = JC-1 mitochondrial signal, unstimulated MM1S myeloma – cell-based, JC-1 fluorescence, 24 h, 100 nL compound, profiling panel (AID 1170); conditions: MM1S mitochondrial potential, higher = more signal; further: test concentration not given here
# [20] = resazurin metabolic signal in A549 cells – cell-based, resazurin fluorescence, 24 h, PK04 Diversity Set, profiling panel (AID 1171); conditions: A549 viability, higher = more signal, called active from +8 up or from −8 down; further: test concentration not given here
SMILES,z-score [1],composite z-score [2],z-score [3],z-score [4],z-score [5],z-score [6],z-score [7],z-score [8],z-score [9],z-score [10],z-score [11],z-score [12],z-score [13],z-score [14],z-score [15],z-score [16],z-score [17],z-score [18],z-score [19],z-score [20]
C=CCOC(=O)[C@@H]1[C@H]2C(=O)O[C@H](c3ccccc3)[C@H](c3ccccc3)N2[C@H](c2ccc(OCCOC(=O)[C@@H]3C[C@@H]4C(=O)N[C@@H](Cc5ccccc5)C(=O)N4[C@@H]3c3cccc(OCCO)c3)cc2)[C@@]12C(=O)Nc1ccc(I)cc12,0.264 (inactive),0.706,9.36 (active),2.8 (inactive),2.09 (inactive),1.31 (inactive),-0.479,1.03 (inactive),-1.02 (inactive),0.727,-1.15,0.185,-0.0074,0.359,-1.1,-1.57,0.235 (inactive),-0.505,-1.14,0.789 (inactive)
CCCCCN1CC=CC23O[C@@H]4/C=C\CCC(C)OC(=O)C4[C@H]2C(=O)N(CCCCCO)[C@@H]3C1=O (stereo not given in full),2.65 (inactive),-0.493,0.42 (inactive),-0.524 (inactive),-0.935 (inactive),-0.875 (inactive),0.832,1.03 (inactive),-0.177 (inactive),1.45,-0.213,1.56,0.167,0.599,-0.0704,-0.356,0.637 (inactive),-0.982,-0.617,0.475 (inactive)
COC(=O)[C@@]1(Cc2ccccc2)N=C(c2ccc(OCCCO)cc2)O[C@H]1c1ccccc1N=[N+]=[N-],0.388 (inactive),0.129,29.2 (active),24.1 (active),1.79 (inactive),5.76 (inactive),0.661,-2.01 (inactive),0.373 (inactive),-1.06,0.119,0.113,-2.06,-3.35,-4.04,1.12,-0.528 (inactive),-1.11,-0.896,-1.83 (inactive)
COc1ccc(CCN2C(=O)[C@@]3(Cc4ccccc42)c2ccccc2C(=O)N(Cc2ccccc2Cl)[C@H]3c2ccc(CO)cc2)cc1,0.641 (inactive),0.0844,2.59 (inactive),0.346 (inactive),0.679 (inactive),0.425 (inactive),0.306,1.3 (inactive),-1.49 (inactive),1.28,0.517,-0.0827,0.589,0.23,-0.441,0.308,-0.106 (inactive),-0.316,0.256,-0.343 (inactive)
CCN(CC)c1ccc(N2CC=CC34O[C@@H]5/C=C\CCCOC(=O)C5[C@H]3C(=O)N(C(CO)C(C)C)[C@@H]4C2=O)cc1 (stereo not given in full),-0.522 (inactive),-0.137,1.38 (inactive),0.486 (inactive),0.883 (inactive),0.648 (inactive),-0.713,0.0116 (inactive),0.337 (inactive),0.492,-0.0889,0.102,0.825,0.905,-0.62,-0.243,-0.0916 (inactive),0.139,-0.26,-0.506 (inactive)
